Screens (PubChem BioAssay)
Rows were chosen to be rich in hits. Some 11% of all compounds tested hit in one or more screens of this group.
RORgamma inh: blocks mouse ROR gamma transcriptional activity; actives 5.4% (n = 310,000); P51450; Potency, µM (doses to about 53.6 µM), most hits filed as inhibitors; Drosophila S2 Gal4-RORgamma UAS-luciferase reporter, 20 h; further: nearly all actives have a fitted effect of over 60% in size
Target sequence (P51450 whole entry, looked up, the tested form may be a part): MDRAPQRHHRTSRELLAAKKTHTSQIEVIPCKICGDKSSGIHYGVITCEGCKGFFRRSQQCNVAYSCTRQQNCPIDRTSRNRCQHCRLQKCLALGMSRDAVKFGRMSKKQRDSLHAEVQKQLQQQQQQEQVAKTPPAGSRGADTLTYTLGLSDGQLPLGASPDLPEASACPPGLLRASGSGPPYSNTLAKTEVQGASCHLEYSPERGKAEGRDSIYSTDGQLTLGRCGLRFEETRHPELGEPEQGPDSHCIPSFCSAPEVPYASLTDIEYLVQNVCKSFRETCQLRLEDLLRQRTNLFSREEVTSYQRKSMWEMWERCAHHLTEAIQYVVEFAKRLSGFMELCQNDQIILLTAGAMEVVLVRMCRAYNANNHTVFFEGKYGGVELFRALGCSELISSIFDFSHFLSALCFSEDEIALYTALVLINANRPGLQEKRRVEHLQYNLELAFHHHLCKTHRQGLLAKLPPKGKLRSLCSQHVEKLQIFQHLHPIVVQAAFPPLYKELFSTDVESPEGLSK
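Drosophila S2 cells stably expressing Gal4-DBD/mouse RORγ fusion under metallothionein promoter plus UAS-luciferase; compound 1 h, then 700 uM CuSO4 induction for 20 h at ambient temperature; inhibition read as reduced luminescence.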
IL1B secr inh: inhibitors of inflammasome signaling (IL-1 beta secretion); AID 743279; activity change, % at 57.5 µM; actives 4.7% (n = 360,000); THP-1 LPS/ATP IL-1B secretion, AlphaLISA, 16 h; stronger effect = lower value; in the data active means activity change below about -50%; inconclusive means mostly about -30% to -49%
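THP-1 cells pretreated 1 hr with compounds (up to 57.5 uM final), then stimulated with LPS (250 ng/mL final) plus ATP (1.25 mM final); secreted IL-1B measured by AlphaLISA after 16 hr, decreased signal indicating inhibition.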
VP16 counter: Gal4-VP16 reporter inhibition counter-screen; Drosophila S2 Gal4-VP16 UAS-luciferase, luminescence, 20 h; Potency, µM (doses to about 53.6 µM), most hits filed as inhibitors; actives 3.5% (n = 310,000); AID 2546;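 further: Gal4-VP16 expression switched on by copper sulfate through the metallothionein promoter; nearly all actives have a fitted effect of over 50% in size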
MCF10A rerep: inducers of DNA re-replication in MCF 10A breast cells; MCF 10A DNA re-replication, Hoechst nuclear intensity, 48 h; Potency, µM (top dose mostly 46.1 µM), usual class: activators; actives 2.9% (n = 350,000); AID 624296; further: nearly all actives have a fitted effect of over 50% in size
SW480 rerep: inducers of DNA re-replication in SW480 colon cancer cells; SW480 DNA re-replication, Hoechst DNA content imaging, 48 h; Potency, µM (top dose mostly 46.1 µM), usual class: activators; actives 1.8% (n = 340,000); AID 624297; further: nearly all actives have a fitted effect of over 55% in size
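Quantitative HTS format with DMSO vehicle controls; 48 hr drug incubation at 37 C, then 40 min Hoechst staining and scanning imager measurement at 405 nm excitation.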
A number is an active result; – = inactive; ? = inconclusive; · = no result given; [ ] = another dose, or the depositor's remark. Unless noted, the call rests on the fitted dose curve; in most records, active means well fitted curve in the direction sought with a large enough effect; inconclusive means small, poorly fitted or top-dose-only effect, or another doubt; inactive means no such curve, though single readings can be large; an effect the other way counts as inactive or inconclusive.

SMILES | RORgamma inh | IL1B secr inh | VP16 counter | MCF10A rerep | SW480 rerep
COc1ccccc1C(=O)NNC(=S)NC(=O)c1ccco1 | 15.8µM | – | ? | – | ?
Oc1ccccc1C=NNC(=S)NN=Cc1ccccc1O | · | – | · | 18µM | 3.7µM
Cc1cc(C)c(S(=O)(=O)N2CCN(C(=O)c3cccs3)CC2)c(C)c1 | – | – | – | – | –
Cc1ccc(C(=O)Cc2nc3ccccc3[nH]2)cc1 | ? | -101.0 | ? | – | –
O=C(Nc1ccncc1)c1ccc(-c2ccccc2)cc1 | 7.9µM | – | ? | ? | ?
O=[N+]([O-])c1ccccc1/C=N/n1c(-c2ccccc2)n[nH]c1=S | ? | – | ? | – | –
S=c1ccss1 | 13µM | · | ? | · | ·
Cc1ccc(NC(=S)NNC(=O)c2ccc(N3CCOCC3)c([N+](=O)[O-])c2)cc1Cl | 16µM | – | 13µM | ? | ?
COC(=O)NC(CC(C)=O)c1cccc(F)c1 (centres undefined) | –[10 µM] | · | –[10 µM] | · | ·
CCCCNC(=O)c1nc(C2CCN(S(=O)(=O)c3c(OC)cccc3OC)CC2)oc1-c1ccccc1 | · | – | · | · | ·
O=Cc1c(Sc2ccccn2)nc2ccccn2c1=O | ? | -86.1 | ? | – | –
Cc1ccc(-c2nc(=S)c3c(n2CC2CCCO2)CC(C)(C)OC3)cc1 (centres undefined) | – | – | – | – | –
CCCCOc1ccc(C(=O)N/C(=C/c2cccc([N+](=O)[O-])c2)C(=O)O)cc1 | – | -61.8 | – | ? | –
COCCNC(=S)N1CCN(C/C=C/c2ccccc2)CC1 | ? | – | – | – | –
CCCNC(=O)CSc1n[nH]c(=O)n1CCc1ccccc1 | – | – | – | – | –
Cc1cccc(S(=O)(=O)NC(=O)C2(C)CCN2C(=O)CC2CCCCC2)c1 (centres undefined) | · | – | · | · | ·
CCOc1ccccc1NC(=O)NNS(=O)(=O)c1cc(OC)ccc1OC | – | – | – | ? | –
CC(C)(C)NC(=O)COC(=O)c1c2c(nc3ccccc13)CCC2 | – | – | – | – | –
Cc1ccccc1C1=C/C(=C(\SS/C(C(=O)c2ccc(OCC(=O)O)c(Cl)c2Cl)=C2\C=C(c3ccccc3C)SS2)C(=O)c2ccc(OCC(=O)O)c(Cl)c2Cl)SS1 | · | ? | · | – | –
CC(c1ccc(F)cc1)n1c(-c2ccc3ccccc3n2)n[nH]c1=S (centres undefined) | 0.891µM | – | 3.55µM | – | –
O=C(N[C@H](CO)Cc1ccccc1)[C@H]1O[C@@H](n2ccc(=O)[nH]c2=O)[C@H](O)[C@@H]1O | · | – | · | · | ·
C[C@H](NC(=O)c1[nH]cnc1C(=O)Nc1ccccc1)C(=O)OC(C)(C)C | 2.82µM | – | 11.2µM | – | –
Cc1cccc(Nc2nnc(SCC(=O)Nc3ccccc3[N+](=O)[O-])s2)c1C | 18µM | – | – | – | ·
COC(=O)c1c(NC(=O)CCc2ccc(C)o2)sc(C)c1C | ? | – | 12.6µM | – | –
O=C(O)C(=O)/C(=C\c1ccc(Cl)cc1)c1ccc2ccccc2n1 | – | – | – | ? | ?
SMILES | RORgamma inh | IL1B secr inh | VP16 counter | MCF10A rerep | SW480 rerep
COc1cc(CN2CCNC(=O)C2CC(=O)NCCCC2CCCC2)cc(OC)c1 (centres undefined) | – | – | – | – | –
CCc1ccc(-c2csc(NC(=O)C3CC(=O)N(c4ccc5c(c4)OCCO5)C3)n2)cc1 (centres undefined) | ? | – | – | 18µM | ?
c1ccc2[nH]c(Cn3nnc4ccccc43)nc2c1 | · | – | · | – | –
COC(=O)c1c(NC(=O)CC2SC(N)=NC2=O)sc2c1CCC(C(C)(C)C)C2 (centres undefined) | ? | -53 | – | 23µM | –
CCCCn1c(-c2ccc([N+](=O)[O-])cc2)n[nH]c1=S | 2.2µM | – | 8.9µM | – | –
O=C1CC(c2cccs2)c2cc3c(cc2N1)OCCO3 (centres undefined) | – | – | – | 18.4µM | –
CCCCCCc1nc2nc(Cl)c(Cl)nc2[nH]1 | · | – | · | · | ·
COc1ccc2c(c1)C(=NNC(=O)c1ccccn1)c1cc(OC)ccc1-2 | 2.8µM | – | 4µM | ? | –
COc1ccc(-c2ccc(OC)cc2)cc1 | – | – | – | – | –
COc1ccccc1C(=O)NCCC(=O)N1CCN(c2cccc(C(F)(F)F)c2)CC1 | · | – | · | – | –
Nc1ccc2nn(-c3cccc4ccccc34)nc2c1 | – | – | – | 9.2µM | 18.4µM
O=[N+]([O-])c1cccc(-c2cn3nc(-c4ccccc4)c(-c4ccccc4)nc3n2)c1 | – | – | – | ? | 5.8µM
COCCNc1nc(NCCOc2ccccc2Cl)c2sc(-c3ccccc3)cc2n1 | · | -60 | · | · | ·
O=C(N/N=C/c1cccc(OC2CSC2)c1)c1ccccc1O | 13µM | – | – | – | –
CC(=O)Nc1ccc(Oc2nc(-c3ccccn3)nc3ccccc23)cc1 | – | -94.0 | ? | – | ?
Cc1cc(C(F)(F)F)nn1Cc1n[nH]c(=S)n1Cc1ccccc1 | ? | ? | 6.3µM | – | –
COc1ccc(-c2nc3cnc(OC)nc3n(-c3ccc(OC)cc3)c2=O)cc1 | – | · | – | · | ·
O=c1c2ccccc2nc(/C=C/c2cccc([N+](=O)[O-])c2)n1CCCO | · | – | · | – | –[9.22 µM]
Cc1ccc2nc(C)cc(N/N=C/c3ccccc3O)c2c1 | 5.62µM | – | 7.94µM | – | –
O=C(CCN1C(=O)C2CC=CCC2C1=O)Nc1cccc(Cl)c1 (centres undefined) | – | – | – | – | –
Cc1ccc(-c2nnc(NC(=O)Cc3ccc(F)cc3)o2)c(C)c1 | 1.4µM | – | 1.3µM | – | ?
O=C(CNc1cccc(S(=O)(=O)N2CCCC2)c1)Nc1ccc(F)c(F)c1 | · | – | · | – | –
CC1(C)CC2(CC(c3ccccc3F)c3cc(Cl)c(O)cc3O2)NC(=S)N1 (centres undefined) | 11.2µM | – | ? | – | –
C[C@H](CO)NC(=O)c1nc[nH]c1C(=O)N[C@H](C)c1ccccc1 | · | – | · | · | ·
CCN(CC)CC(O)Cn1c2ccccc2c2ccccc21 (centres undefined) | – | ? | – | – | ?
SMILES | RORgamma inh | IL1B secr inh | VP16 counter | MCF10A rerep | SW480 rerep
O=C(NC(=S)Nc1ccc2c(c1)OCO2)c1ccc(Cl)cc1 | 5µM | – | 5.6µM | – | –
CCOc1cc(C(=O)Nc2cc(C)ccn2)cc(OCC)c1OCC | 16µM | – | ? | ? | –
CC(C)c1ccc(N2C(=O)CC(NNC(=O)c3ccccc3Cl)C2=O)cc1 (centres undefined) | ? | · | 3.2µM | – | –
C(=N\Nc1ccc2ccccc2n1)/c1ccc2c(c1)OCCO2 | 2.5µM | – | 2µM | 23µM | ?
CC1CCc2c(sc3[nH]c(=S)n(C)c(=O)c23)C1 (centres undefined) | 0.562µM | – | 0.891µM | – | 10.3µM
COc1ccc(S(=O)(=O)N2CCOCC2)cc1NC(=O)c1ccncc1 | · | – | · | – | –
